# Assay results published in publication PMC7862700, “An all-to-all approach to the identification of sequence-specific readers for epigenetic DNA modifications on cytosine”.
# Tests used:
# Experiment in all cases: DAPPL (digital affinity profiling via proximity ligation, sequencing); 10 mM Tris-HCl pH 7.5, 50 mM NaCl, 1 mM DTT, 4% glycerol, room temperature, 30 min; GST-TFs on glutathione beads, 16-mer random dsDNA library, 0.1% formaldehyde crosslink after washing; high values mean tight binding
# FEV = target: T1, FEV (Homo sapiens, UniProt Q99581 1-238); conditions: protein: recombinant; tags: N-terminal GST; dsDNA, one strand shown
# T1 sequence: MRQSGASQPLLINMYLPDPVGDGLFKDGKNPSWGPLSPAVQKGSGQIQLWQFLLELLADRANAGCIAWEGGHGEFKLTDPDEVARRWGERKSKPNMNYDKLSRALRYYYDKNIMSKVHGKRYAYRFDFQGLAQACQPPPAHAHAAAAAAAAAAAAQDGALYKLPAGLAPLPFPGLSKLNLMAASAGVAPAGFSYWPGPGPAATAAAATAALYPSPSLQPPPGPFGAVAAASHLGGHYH
# Procedure, shortened: (§1)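 Beads coated with glutathione captured GST-fused human transcription factors that had been expressed in yeast, and the factors were then given DNA barcodes and pooled with a tag-only sample. The pools were incubated with 200 nmole of a random double-stranded 16-mer DNA library in Tris/NaCl/DTT/glycerol buffer for 30 min at room temperature, washed, crosslinked with 0.1% formaldehyde and proximity-ligated with BsaI/T4 ligase at 37 °C for 1 h. PCR amplification and Illumina NextSeq500 sequencing came last. Binding signal is each hexamer's read frequency for a factor divided by its frequency for the tag-only sample.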
# ETV5 = ETV5 (Homo sapiens, UniProt P41161 1-510); conditions: protein: recombinant; tags: N-terminal GST; dsDNA, one strand shown
# Sequence of ETV5 (P41161 whole entry): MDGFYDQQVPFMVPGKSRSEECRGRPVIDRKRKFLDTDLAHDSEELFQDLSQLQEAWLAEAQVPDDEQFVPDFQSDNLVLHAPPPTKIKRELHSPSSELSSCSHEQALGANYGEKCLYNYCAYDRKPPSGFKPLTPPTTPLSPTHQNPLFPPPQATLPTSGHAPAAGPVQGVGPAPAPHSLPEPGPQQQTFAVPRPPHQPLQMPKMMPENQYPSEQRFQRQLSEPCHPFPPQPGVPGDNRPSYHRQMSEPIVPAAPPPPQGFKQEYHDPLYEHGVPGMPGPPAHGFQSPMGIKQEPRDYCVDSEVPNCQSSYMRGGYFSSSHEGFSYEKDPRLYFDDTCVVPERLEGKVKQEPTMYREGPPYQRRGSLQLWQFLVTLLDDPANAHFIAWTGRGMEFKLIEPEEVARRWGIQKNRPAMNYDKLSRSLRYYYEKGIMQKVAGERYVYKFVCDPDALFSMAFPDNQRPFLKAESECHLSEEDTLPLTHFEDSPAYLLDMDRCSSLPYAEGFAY
# Procedure, shortened: as §1
# HSF1 = HSF1 (Homo sapiens, UniProt Q00613 1-529); conditions: protein: recombinant; tags: N-terminal GST; chain copies: 3; dsDNA, one strand shown
# Sequence of HSF1 (Q00613 whole entry): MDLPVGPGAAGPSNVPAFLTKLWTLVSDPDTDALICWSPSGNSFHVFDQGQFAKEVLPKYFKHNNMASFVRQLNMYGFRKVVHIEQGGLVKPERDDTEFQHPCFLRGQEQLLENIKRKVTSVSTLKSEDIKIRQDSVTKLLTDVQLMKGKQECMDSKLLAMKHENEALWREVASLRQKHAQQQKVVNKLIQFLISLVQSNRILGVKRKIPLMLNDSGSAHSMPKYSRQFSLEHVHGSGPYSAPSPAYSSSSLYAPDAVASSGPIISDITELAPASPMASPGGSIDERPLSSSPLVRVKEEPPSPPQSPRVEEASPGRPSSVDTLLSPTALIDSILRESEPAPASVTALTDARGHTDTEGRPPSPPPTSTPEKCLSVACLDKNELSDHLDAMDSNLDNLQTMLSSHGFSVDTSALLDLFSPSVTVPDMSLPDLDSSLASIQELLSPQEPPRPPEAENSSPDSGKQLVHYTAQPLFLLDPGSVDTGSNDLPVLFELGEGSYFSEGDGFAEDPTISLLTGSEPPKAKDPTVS
# Procedure, shortened: as §1
# SPIC = target: T2, SPIC (Homo sapiens, UniProt Q8N5J4 1-248); conditions: protein: recombinant; tags: N-terminal GST; dsDNA, one strand shown
# T2 sequence: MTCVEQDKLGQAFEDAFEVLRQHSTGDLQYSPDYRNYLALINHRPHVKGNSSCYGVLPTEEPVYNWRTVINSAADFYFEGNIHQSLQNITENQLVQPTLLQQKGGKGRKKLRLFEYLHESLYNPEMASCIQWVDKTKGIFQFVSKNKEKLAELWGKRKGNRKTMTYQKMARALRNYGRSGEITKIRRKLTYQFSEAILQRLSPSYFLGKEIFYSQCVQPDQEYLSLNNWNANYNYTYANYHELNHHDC
# Procedure, shortened: as §1
# ELF4 = ELF4 (Homo sapiens, UniProt Q99607 1-663); conditions: protein: recombinant; tags: N-terminal GST; dsDNA, one strand shown
# Sequence of ELF4 (Q99607 whole entry): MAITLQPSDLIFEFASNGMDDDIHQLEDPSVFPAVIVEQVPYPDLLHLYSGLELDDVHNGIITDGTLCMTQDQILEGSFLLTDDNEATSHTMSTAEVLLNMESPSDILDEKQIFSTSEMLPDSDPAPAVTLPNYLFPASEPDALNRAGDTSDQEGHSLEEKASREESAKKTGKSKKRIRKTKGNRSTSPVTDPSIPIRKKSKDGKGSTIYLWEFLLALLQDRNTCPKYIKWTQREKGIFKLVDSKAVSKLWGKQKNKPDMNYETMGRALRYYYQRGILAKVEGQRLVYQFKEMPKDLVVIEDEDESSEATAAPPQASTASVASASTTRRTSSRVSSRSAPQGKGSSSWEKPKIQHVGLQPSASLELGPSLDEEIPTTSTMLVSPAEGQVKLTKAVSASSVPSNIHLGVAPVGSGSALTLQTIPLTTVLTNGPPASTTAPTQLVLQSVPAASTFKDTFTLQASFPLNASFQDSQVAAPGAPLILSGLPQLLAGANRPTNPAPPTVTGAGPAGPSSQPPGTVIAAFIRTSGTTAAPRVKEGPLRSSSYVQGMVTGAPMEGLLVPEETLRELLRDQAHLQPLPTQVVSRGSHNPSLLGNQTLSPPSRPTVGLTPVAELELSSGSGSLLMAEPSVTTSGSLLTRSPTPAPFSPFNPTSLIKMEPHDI
# Procedure, shortened: as §1
# ELK4 = target: T3, ELK4 (Homo sapiens, UniProt P28324-2 1-405); conditions: protein: recombinant; tags: N-terminal GST; dsDNA, one strand shown
# T3 sequence: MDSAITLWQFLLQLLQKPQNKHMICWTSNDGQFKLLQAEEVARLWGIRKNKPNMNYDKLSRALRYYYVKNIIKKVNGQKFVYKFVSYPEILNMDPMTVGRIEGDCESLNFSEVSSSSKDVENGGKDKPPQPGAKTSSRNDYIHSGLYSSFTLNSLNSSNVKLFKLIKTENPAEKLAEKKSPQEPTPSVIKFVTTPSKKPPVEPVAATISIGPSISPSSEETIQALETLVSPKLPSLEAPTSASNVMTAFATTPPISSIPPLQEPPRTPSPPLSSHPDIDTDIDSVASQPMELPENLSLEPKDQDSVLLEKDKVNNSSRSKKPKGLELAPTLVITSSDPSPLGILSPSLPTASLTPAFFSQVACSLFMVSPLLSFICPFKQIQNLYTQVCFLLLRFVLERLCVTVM
# Procedure, shortened: as §1
# ETV2 = target: T4, ETV2 (Homo sapiens, UniProt O00321 1-342); conditions: protein: recombinant; tags: N-terminal GST; dsDNA, one strand shown
# T4 sequence: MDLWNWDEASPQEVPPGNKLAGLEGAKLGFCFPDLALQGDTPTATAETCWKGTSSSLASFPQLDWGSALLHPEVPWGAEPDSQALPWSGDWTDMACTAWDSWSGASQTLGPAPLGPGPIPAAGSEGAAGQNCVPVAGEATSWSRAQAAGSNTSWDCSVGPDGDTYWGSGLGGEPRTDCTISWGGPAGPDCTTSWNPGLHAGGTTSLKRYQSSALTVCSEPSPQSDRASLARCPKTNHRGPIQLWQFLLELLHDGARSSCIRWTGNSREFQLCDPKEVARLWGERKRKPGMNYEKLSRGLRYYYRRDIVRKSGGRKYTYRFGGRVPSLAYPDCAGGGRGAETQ
# Procedure, shortened: as §1
# ELF3 = target: T5, ELF3 (Homo sapiens, UniProt P78545 1-371); conditions: protein: recombinant; tags: N-terminal GST; dsDNA, one strand shown
# T5 sequence: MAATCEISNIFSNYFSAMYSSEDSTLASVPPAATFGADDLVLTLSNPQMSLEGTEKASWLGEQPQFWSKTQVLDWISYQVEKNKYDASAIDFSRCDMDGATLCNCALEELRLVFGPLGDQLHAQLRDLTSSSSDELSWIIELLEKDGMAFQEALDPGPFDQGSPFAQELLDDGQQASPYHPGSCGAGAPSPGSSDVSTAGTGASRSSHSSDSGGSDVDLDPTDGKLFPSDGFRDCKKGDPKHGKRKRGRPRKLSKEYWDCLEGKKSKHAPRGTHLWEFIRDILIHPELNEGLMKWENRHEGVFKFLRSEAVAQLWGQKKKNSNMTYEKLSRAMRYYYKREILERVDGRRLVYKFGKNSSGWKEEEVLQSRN
# Procedure, shortened: as §1
# CRX = CRX (Homo sapiens, UniProt O43186 1-299); conditions: protein: recombinant; tags: N-terminal GST; dsDNA, one strand shown
# Sequence of CRX (O43186 whole entry): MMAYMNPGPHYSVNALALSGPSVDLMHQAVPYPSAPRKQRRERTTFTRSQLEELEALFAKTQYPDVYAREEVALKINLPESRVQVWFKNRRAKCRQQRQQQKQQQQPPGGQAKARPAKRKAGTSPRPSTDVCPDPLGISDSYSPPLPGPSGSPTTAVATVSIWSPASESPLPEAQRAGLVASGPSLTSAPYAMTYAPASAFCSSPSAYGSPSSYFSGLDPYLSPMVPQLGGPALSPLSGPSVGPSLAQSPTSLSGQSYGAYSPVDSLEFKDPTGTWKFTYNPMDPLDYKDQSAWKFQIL
# Procedure, shortened: as §1
# ETV1 = ETV1 (Homo sapiens, UniProt P50549 1-477); conditions: protein: recombinant; tags: N-terminal GST; dsDNA, one strand shown
# Sequence of ETV1 (P50549 whole entry): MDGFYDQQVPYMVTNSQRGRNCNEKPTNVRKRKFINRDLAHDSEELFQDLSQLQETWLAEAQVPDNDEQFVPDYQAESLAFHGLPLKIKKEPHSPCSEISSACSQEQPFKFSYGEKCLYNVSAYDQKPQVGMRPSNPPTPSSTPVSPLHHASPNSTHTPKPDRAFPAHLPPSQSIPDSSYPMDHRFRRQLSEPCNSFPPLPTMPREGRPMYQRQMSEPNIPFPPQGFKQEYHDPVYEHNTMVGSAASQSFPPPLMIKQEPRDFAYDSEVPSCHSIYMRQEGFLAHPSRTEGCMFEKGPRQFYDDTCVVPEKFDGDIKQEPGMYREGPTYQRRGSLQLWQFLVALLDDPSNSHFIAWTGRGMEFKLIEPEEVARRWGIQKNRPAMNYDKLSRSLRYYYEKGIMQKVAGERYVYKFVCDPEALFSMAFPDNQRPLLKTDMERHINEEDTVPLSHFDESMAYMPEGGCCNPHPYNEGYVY
# Procedure, shortened: as §1
# ERF = target: T6, ERF (Homo sapiens, UniProt P50548 1-548); conditions: protein: recombinant; tags: N-terminal GST; dsDNA, one strand shown
# T6 sequence: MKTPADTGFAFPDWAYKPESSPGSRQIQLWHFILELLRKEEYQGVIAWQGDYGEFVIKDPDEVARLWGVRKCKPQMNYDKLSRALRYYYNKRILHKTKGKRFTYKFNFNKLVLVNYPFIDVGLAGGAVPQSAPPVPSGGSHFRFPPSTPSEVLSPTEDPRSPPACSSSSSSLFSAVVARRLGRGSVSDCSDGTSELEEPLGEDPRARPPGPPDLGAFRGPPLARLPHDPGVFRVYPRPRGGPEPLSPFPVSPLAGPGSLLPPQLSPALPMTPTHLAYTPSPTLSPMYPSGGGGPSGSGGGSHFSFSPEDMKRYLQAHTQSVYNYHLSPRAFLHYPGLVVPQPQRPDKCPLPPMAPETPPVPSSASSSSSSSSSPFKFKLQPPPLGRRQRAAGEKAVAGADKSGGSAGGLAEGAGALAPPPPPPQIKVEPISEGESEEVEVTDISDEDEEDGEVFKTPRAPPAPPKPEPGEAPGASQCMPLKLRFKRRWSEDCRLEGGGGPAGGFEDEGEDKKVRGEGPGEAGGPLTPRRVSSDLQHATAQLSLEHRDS
# Procedure, shortened: as §1
# ETV3L = target: T7, ETV3L (Homo sapiens, UniProt Q6ZN32 1-361); conditions: protein: recombinant; tags: N-terminal GST; dsDNA, one strand shown
# T7 sequence: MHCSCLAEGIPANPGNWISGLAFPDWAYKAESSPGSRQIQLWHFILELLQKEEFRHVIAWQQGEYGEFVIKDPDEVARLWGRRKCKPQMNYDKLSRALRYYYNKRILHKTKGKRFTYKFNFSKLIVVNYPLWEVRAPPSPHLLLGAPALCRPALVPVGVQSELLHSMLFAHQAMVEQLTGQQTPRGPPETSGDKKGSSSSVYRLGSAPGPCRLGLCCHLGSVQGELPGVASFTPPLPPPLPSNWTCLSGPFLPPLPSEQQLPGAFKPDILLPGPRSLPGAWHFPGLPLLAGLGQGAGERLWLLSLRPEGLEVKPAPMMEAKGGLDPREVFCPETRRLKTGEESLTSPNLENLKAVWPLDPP
# Procedure, shortened: as §1
# ETS2 = target: T8, ETS2 (Homo sapiens, UniProt P15036 1-469); conditions: protein: recombinant; tags: N-terminal GST; dsDNA, one strand shown
# T8 sequence: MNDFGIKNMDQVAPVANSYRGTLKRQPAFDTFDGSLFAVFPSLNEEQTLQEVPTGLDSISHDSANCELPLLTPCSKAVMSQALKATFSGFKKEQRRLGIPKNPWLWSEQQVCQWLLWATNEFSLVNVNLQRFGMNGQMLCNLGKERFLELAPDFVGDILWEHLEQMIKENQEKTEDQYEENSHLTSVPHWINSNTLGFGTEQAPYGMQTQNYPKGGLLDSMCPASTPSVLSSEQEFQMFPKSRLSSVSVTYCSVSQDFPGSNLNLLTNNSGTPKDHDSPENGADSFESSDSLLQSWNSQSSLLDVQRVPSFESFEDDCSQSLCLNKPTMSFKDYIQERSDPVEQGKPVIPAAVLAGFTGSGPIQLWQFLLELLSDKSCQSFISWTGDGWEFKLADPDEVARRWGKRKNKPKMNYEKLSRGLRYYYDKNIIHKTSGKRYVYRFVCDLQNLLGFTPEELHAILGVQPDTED
# Procedure, shortened: as §1
# SPDEF = target: T9, SPDEF (Homo sapiens, UniProt O95238 1-335); conditions: protein: recombinant; tags: N-terminal GST; dsDNA, one strand shown
# T9 sequence: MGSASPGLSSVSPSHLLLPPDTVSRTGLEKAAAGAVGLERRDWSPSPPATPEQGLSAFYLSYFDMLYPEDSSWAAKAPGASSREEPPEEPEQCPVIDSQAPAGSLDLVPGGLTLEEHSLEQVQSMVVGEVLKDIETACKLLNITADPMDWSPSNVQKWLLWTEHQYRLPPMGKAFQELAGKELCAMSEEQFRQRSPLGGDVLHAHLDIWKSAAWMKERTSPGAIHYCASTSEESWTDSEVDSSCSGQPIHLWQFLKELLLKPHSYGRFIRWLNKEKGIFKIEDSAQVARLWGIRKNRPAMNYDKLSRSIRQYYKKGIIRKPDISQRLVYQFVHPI
# Procedure, shortened: as §1
# ETV7 = target: T10, ETV7 (Homo sapiens, UniProt Q9Y603 1-341); conditions: protein: recombinant; tags: N-terminal GST; dsDNA, one strand shown
# T10 sequence: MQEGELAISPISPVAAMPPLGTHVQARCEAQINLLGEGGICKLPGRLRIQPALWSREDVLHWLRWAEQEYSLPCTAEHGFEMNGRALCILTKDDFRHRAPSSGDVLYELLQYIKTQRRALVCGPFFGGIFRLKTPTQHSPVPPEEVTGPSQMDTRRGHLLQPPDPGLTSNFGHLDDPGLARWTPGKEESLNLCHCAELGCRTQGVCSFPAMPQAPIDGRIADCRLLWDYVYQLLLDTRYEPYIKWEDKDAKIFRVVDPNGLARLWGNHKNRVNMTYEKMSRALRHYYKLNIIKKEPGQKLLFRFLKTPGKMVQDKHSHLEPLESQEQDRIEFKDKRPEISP
# Procedure, shortened: as §1
# ELF5 = target: T11, ELF5 (Homo sapiens, UniProt Q9UKW6-2 1-255); conditions: protein: recombinant; tags: N-terminal GST; dsDNA, one strand shown
# T11 sequence: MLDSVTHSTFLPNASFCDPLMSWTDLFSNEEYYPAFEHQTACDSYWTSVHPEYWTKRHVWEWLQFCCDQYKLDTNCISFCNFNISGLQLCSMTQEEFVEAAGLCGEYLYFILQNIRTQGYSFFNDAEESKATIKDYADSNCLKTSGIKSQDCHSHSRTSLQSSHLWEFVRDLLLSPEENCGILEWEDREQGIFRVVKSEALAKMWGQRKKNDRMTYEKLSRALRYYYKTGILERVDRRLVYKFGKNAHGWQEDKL
# Procedure, shortened: as §1
# ETV3 = target: T12, ETV3 (Homo sapiens, UniProt P41162-2 1-143); conditions: protein: recombinant; tags: N-terminal GST; dsDNA, one strand shown
# T12 sequence: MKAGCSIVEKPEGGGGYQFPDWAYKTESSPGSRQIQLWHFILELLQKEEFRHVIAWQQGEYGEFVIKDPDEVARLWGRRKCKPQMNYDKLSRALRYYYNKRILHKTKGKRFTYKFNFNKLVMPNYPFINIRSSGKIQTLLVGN
# Procedure, shortened: as §1
# ETV6 = ETV6 (Homo sapiens, UniProt P41212 1-452); conditions: protein: recombinant; tags: N-terminal GST; dsDNA, one strand shown
# Sequence of ETV6 (P41212 whole entry): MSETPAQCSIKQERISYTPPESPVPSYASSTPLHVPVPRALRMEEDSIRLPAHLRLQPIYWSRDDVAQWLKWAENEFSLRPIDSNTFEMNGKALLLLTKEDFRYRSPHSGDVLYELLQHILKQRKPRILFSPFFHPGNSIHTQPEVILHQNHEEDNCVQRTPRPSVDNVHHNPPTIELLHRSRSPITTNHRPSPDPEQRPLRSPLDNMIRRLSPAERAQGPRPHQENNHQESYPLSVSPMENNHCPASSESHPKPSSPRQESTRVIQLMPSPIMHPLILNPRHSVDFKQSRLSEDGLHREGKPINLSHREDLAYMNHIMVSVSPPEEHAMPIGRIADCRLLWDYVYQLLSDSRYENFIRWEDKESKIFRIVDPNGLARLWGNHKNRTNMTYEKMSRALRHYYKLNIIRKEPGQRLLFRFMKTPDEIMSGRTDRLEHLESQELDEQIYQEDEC
# Procedure, shortened: as §1
sequence,measurement,setting,value
GCCCCT,binding signal,FEV,"1.39 fold enrichment (6-mer frequency, TF over GST control)"
same,binding signal,ETV5,"1.39 fold enrichment (6-mer frequency, TF over GST control)"
same,binding signal,HSF1,"1.13 fold enrichment (6-mer frequency, TF over GST control)"
same,binding signal,SPIC,"1.22 fold enrichment (6-mer frequency, TF over GST control)"
same,binding signal,ELF4,"1.4 fold enrichment (6-mer frequency, TF over GST control)"
same,binding signal,ELK4,"1.37 fold enrichment (6-mer frequency, TF over GST control)"
same,binding signal,ETV2,"1.28 fold enrichment (6-mer frequency, TF over GST control)"
same,binding signal,ELF3,"1.24 fold enrichment (6-mer frequency, TF over GST control)"
same,binding signal,CRX,"1.12 fold enrichment (6-mer frequency, TF over GST control)"
same,binding signal,ETV1,"1.34 fold enrichment (6-mer frequency, TF over GST control)"
same,binding signal,ERF,"1.27 fold enrichment (6-mer frequency, TF over GST control)"
same,binding signal,ETV3L,"1.3 fold enrichment (6-mer frequency, TF over GST control)"
same,binding signal,ETS2,"1.27 fold enrichment (6-mer frequency, TF over GST control)"
same,binding signal,SPDEF,"1.37 fold enrichment (6-mer frequency, TF over GST control)"
same,binding signal,ETV7,"1.22 fold enrichment (6-mer frequency, TF over GST control)"
same,binding signal,ELF5,"1.2 fold enrichment (6-mer frequency, TF over GST control)"
same,binding signal,ETV3,"1.23 fold enrichment (6-mer frequency, TF over GST control)"
same,binding signal,ETV6,"1.23 fold enrichment (6-mer frequency, TF over GST control)"
